{"source": "PubChem BioAssay AID2410", "about": "(Southern Research Specialized Biocontainment Screening …, 2010)", "note": "Screen size: about 2,500 compounds; about 2,100 (84%) were called active.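 How the source made its calls: active means toxic compounds, whose cell viability fell below 70% of untreated control cells; inactive means the rest.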 The set was probably picked from earlier hits. Only a sample is shown. Measured potencies and affinities stand elsewhere."}
{"experiment": "viability of uninfected HEp-2 cells – cell-based, HTS, cytotoxicity control for RSV inhibitor project, dose response (AID 2410);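 further: cells exposed to compound for six days before readout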", "settings": "HEp-2 viability, luminescence, cytotoxicity counter-screen; series mostly up to 50 µM"}
{"smiles": "Cn1c(=NC(=O)C2CC2)sc2cc(F)cc(F)c21", "outcome": "inactive"}
{"smiles": "COC(=O)c1ccc2[nH]ccc2c1", "outcome": "inactive"}
{"smiles": "CC1CCCN(C(=O)CCNS(=O)(=O)c2ccc(Br)cc2)C1", "note": "(centres undefined)", "outcome": "inactive"}
{"smiles": "c1ccc(-c2nn3c(Cn4nnc5ccccc54)nnc3s2)cc1", "outcome": "inactive"}
{"smiles": "c1coc(-c2nn3c(Cn4nnc5ccccc54)nnc3s2)c1", "outcome": "inactive"}
{"smiles": "CCOC(=O)Cc1c(C)c2ccc(N(CC)CC)cc2oc1=O", "outcome": "inactive"}
{"smiles": "Cc1c(Cc2ccccc2)c(=O)oc2cc(O)cc(O)c12", "outcome": "inactive"}
{"smiles": "CNc1oc(/C=C/c2cccc(OC)c2)nc1C#N", "outcome": "inactive"}
{"smiles": "N#Cc1c(N2CCOCC2)nsc1-c1ccc(C(F)(F)F)cc1", "outcome": "inactive"}
{"smiles": "Cc1ccc(-c2nc3cc(N)ccc3o2)cc1Br", "outcome": "inactive"}
{"smiles": "COC(=O)c1sccc1NC(=O)c1ccccc1F", "outcome": "inactive"}
{"smiles": "O=C(NCCN1CCN(C(=O)C(c2ccccc2)c2ccccc2)CC1)C(=O)Nc1ccccc1", "outcome": "inactive"}
{"smiles": "COc1cc(N)c(Cl)cc1NC(=O)c1ccccc1", "outcome": "inactive"}
{"smiles": "Cc1nn2c(N)c(C#N)cnc2c1-c1ccccc1", "outcome": "inactive"}
{"smiles": "Cc1ccc(Nc2nc(N)c([N+](=O)[O-])c(N3CCOCC3)n2)cc1C", "outcome": "inactive"}
{"smiles": "C[C@@H]1CN(C(=O)c2nc3ccc(Cl)cn3c2CN2CCc3sccc3C2)C[C@H](C)O1", "outcome": "inactive"}
{"smiles": "CN(CC(=O)NCc1ccc(F)cc1)S(=O)(=O)c1cccc2nsnc12", "outcome": "inactive"}
{"smiles": "CCN(c1ccccc1)S(=O)(=O)c1ccc(Cl)c(NC(=O)c2ccc(=O)[nH]n2)c1", "outcome": "inactive"}
{"smiles": "CSc1ncc(Cl)c(C(=O)Nc2ccccc2Br)n1", "outcome": "inactive"}
{"smiles": "C/C(N)=C(/C#N)C(=O)COC(=O)c1ccncc1", "outcome": "inactive"}
{"smiles": "C=CCC1(C#N)C(=S)NC(C)=C(C(=O)OCC)C1c1ccccc1", "note": "(centres undefined)", "outcome": "inactive"}
{"smiles": "CNC(=S)N/N=C(\\C)c1ccc(-n2ccnc2)cc1", "outcome": "inactive"}
{"smiles": "Cc1ccc(-n2c(-c3cccnc3)n[nH]c2=S)c(C)c1", "outcome": "inactive"}
{"smiles": "COc1cc(-c2nc3c(c(C)nn3-c3ccccc3)c3cc(OC)c(OC)cc23)ccc1O", "outcome": "inactive"}
{"smiles": "COc1ccc(/C=C/C(=O)NCc2nc3ccccc3[nH]2)cc1OC", "outcome": "inactive"}
{"smiles": "CC(C(=O)NCCc1ccc(Cl)cc1)n1c(=O)c2cccn2c2cccnc21", "note": "(centres undefined)", "outcome": "inactive"}
{"smiles": "O=[N+]([O-])c1ccc(N/N=C/c2cccnc2)cc1", "outcome": "inactive"}
{"smiles": "COc1ccc(C2Nc3cc(OC)ccc3-n3cccc32)cc1", "note": "(centres undefined)", "outcome": "inactive"}
{"smiles": "COc1ccc(-c2cc(C(=O)Nc3nc4c(C)cccc4s3)c3ccccc3n2)cc1OC", "outcome": "inactive"}
{"smiles": "CCCNC(=O)N1CCN(c2nc(C(C)C)c3c(c2C#N)CC(C)(C)OC3)CC1", "outcome": "inactive"}
{"smiles": "Cc1cccc2nc(COc3ccc(Cl)c4cccnc34)cn12", "outcome": "inactive"}
{"smiles": "O=C1[C@H]2[C@@H](c3ccc(Cl)cc3)N3C(=O)N(c4cccc(Br)c4)C(=O)[C@@]3(Cc3ccc(Cl)cc3)[C@H]2C(=O)N1C1CCCCC1", "outcome": "inactive"}
{"smiles": "CC(C)(C)N1C(=O)[C@H]2[C@@H](c3ccc(Br)cc3)N3C(=O)N(c4cccc(Cl)c4)C(=O)[C@@]3(Cc3ccccc3)[C@H]2C1=O", "outcome": "inactive"}
{"smiles": "O=C1[C@H]2[C@@H](c3ccc(F)cc3)N3C(=O)N(c4ccc(Br)cc4)C(=O)[C@@]3(Cc3ccc(Cl)cc3)[C@H]2C(=O)N1C1CCCCC1", "outcome": "inactive"}
{"smiles": "O=c1c2ccccc2oc2ccc(-c3ccc4[nH]ccc4c3)cc12", "outcome": "inactive"}
{"smiles": "COc1ccc2oc(-c3ccco3)cc(=O)c2c1", "outcome": "inactive"}
{"smiles": "O=C1C2CCCN2c2ccc(S(=O)(=O)N3CCOCC3)cc2N1Cc1ccccc1F", "note": "(centres undefined)", "outcome": "inactive"}
{"smiles": "O=C(c1ccc(F)cc1)N1CCN2C(=O)c3ccccc3C12c1ccccc1", "note": "(centres undefined)", "outcome": "inactive"}
{"smiles": "Nc1ccc(Cl)c[n+]1Cc1cccc2cccnc12", "outcome": "inactive"}
{"smiles": "N#C/C(=C\\c1ccncc1)c1nc2c(s1)CCCC2", "outcome": "inactive"}
{"smiles": "COc1ccc2ccc(=O)oc2c1", "outcome": "inactive"}
{"smiles": "Cc1c(CC(=O)N2CCN(C(=O)C3COc4ccccc4O3)CC2)c(=O)oc2cc(O)cc(O)c12", "note": "(centres undefined)", "outcome": "inactive"}
{"smiles": "Cc1cc(S(=O)(=O)N2CCCC2)ccc1OCC(=O)Nc1ccccc1", "outcome": "inactive"}
{"smiles": "CC(=O)c1ccc2c(ccc3ccccc32)c1", "outcome": "inactive"}
{"smiles": "COCCCNC(=O)c1ccc(Cn2c(=O)c3ccccc3n(Cc3ccc(C)cc3)c2=O)cc1", "outcome": "inactive"}
{"smiles": "CC(=O)c1c(C)nc(-c2ccc(Cl)cc2)nc1N=CN(C)C", "outcome": "inactive"}
{"smiles": "O=C1c2ccccc2C(Nc2cccnc2)N1Cc1ccc2c(c1)OCO2", "note": "(centres undefined)", "outcome": "inactive"}
{"smiles": "Cc1ccc2[nH]c(=O)c(COC(=O)c3ccccn3)cc2c1", "outcome": "inactive"}
{"smiles": "COc1ccc(NC(=O)C2(c3ccc(NC(=O)c4ccc(OC)cc4)cc3)CCCC2)cc1", "outcome": "inactive"}
{"smiles": "Nc1nnnn1/N=C/c1ccc(O)cc1", "outcome": "inactive"}
{"smiles": "COCCn1c(-c2ccc(Cl)cc2Cl)nc2c(c(=O)c3ccccc3n2C)c1=O", "outcome": "inactive"}
{"smiles": "CCCCCC(=O)Nc1nc(C)c(-c2csc(Nc3cc(Cl)ccc3OC)n2)s1", "outcome": "inactive"}
{"smiles": "O=C(NC(C(=O)N/N=C/c1cccnc1)c1n[nH]c(=O)c2ccccc12)c1ccccc1", "note": "(centres undefined)", "outcome": "inactive"}
{"smiles": "O=C(NCCSCc1c(F)cccc1Cl)Nc1ccccc1", "outcome": "inactive"}
{"smiles": "Cc1nc2cc(Cl)c(Cl)cc2n1-c1ccccn1", "outcome": "inactive"}
{"smiles": "Cc1ccc([N+](=O)[O-])cc1S(=O)(=O)Nc1cccc(-c2ccc(N3CCOCC3)nn2)c1", "outcome": "inactive"}
{"smiles": "Cc1c(-c2nc(N)nc(Nc3ccc(F)cc3)n2)oc2ccccc12", "outcome": "inactive"}
{"smiles": "COC(=O)c1ccc(Nc2nnc(-c3ccc(C)c(S(=O)(=O)NCC4CCCO4)c3)c3ccccc23)cc1", "note": "(centres undefined)", "outcome": "inactive"}
{"smiles": "CCCc1cc(-n2cnc3ccccc32)n2c(nc3ccccc32)c1C#N", "outcome": "inactive"}
{"smiles": "O=C(CSc1nc2ccccc2c2nc3ccccc3n12)NCc1ccco1", "outcome": "inactive"}
{"smiles": "Cc1ccc2cc3cc(C(=O)N4CCCCCC4)oc3nc2c1", "outcome": "inactive"}
{"smiles": "Cc1sc(=NC(=O)c2ccco2)n(C)c1-c1ccc(Cl)cc1", "outcome": "inactive"}
{"smiles": "Cn1cc(C(N)=O)c2ccccc21", "outcome": "inactive"}
{"smiles": "Cc1ccc(C)c(NC(=O)CSc2nc3c(oc4ccccc43)c(=O)n2-c2ccccc2)c1", "outcome": "inactive"}
{"smiles": "O=C(Nc1ccon1)c1sc2cc(F)ccc2c1Cl", "outcome": "inactive"}
{"smiles": "Cc1ccc(/C=N\\NC(=O)C2CN(S(=O)(=O)c3ccccc3)CCN2S(=O)(=O)c2ccccc2)cc1", "note": "(centres undefined)", "outcome": "inactive"}
{"smiles": "C/C(N)=C(/C#N)C(=O)CSc1cc(C)c2cc(C)cc(C)c2n1", "outcome": "inactive"}
{"smiles": "C/C(N)=C(/C#N)C(=O)CSc1ncnc2ccccc12", "outcome": "inactive"}
{"smiles": "COc1ccc(CN2C(=O)c3cccnc3C2Nc2ccc(OC)c(Cl)c2)cc1", "note": "(centres undefined)", "outcome": "inactive"}
